Experimental findings from PubChem BioAssay AID588850 (Sanford-Burnham Center for Chemical Genomics, 2011) are described below.

What is called inhibition is the relative decrease from the control value, in per cent.

The campaign covered roughly 360,000 compounds. About 3,100 (0.86%) were called active. For the sample, actives were picked, then their nearest neighbours and some compounds at random. A number with no mark means an inactive call.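 Rule for the calls: active = at least 50% inhibition at 5 µM, scaled per plate between neutral and stimulator controls; inactive = the rest.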

The test can be described thus: NF-kB reporter blockers in CF airway cells – cell-based, GFP fluorescence, uHTS, primary screen (AID 588850).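 Note: PAF is a Pseudomonas aeruginosa culture filtrate used as stimulus; plate controls were PAF-stimulated DMSO wells for no effect and unstimulated DMSO wells for full effect.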 Conditions: KKLEB NF-kB-GFP reporter, PAF-induced, GFP fluorescence overnight; at 5 µM; hits give high values.
With `COc1ccc(/C=C/c2nnc(NC(=O)C(C)C)s2)cc1`, the inhibition is 17.7%.

On to `O=C(O)CSc1nccc2ccccc12`, for which the inhibition was -3.7%.

`O=S(=O)(c1cccc(C(F)(F)F)c1)N1c2ccccc2-n2cccc2C1c1cccnc1` (centres undefined): the inhibition is 13.5%.

Turning to `Cc1ccc2c(c1)N(CC(=O)N1CCCc3ccccc31)C(=O)C(C)O2` (centres undefined), the inhibition is 7.2%.

As to `COC(=O)CNC(=O)C(CCSC)NC(C)=O` (centres undefined), the inhibition was -2.1%.

Take `Cc1cccc(NC(=O)c2ccc([N+](=O)[O-])o2)c1`: the inhibition was 59.4% (active).

`Cc1ccc(-n2ncc3c2CC(C)(C)CC3NC(=O)Cc2c(C)noc2C)cc1` (centres undefined): the inhibition was 28.3%.

Take `C/C(=N/NC(=O)C1COc2ccccc2O1)c1ccco1` (centres undefined): the inhibition is 17.3%.

Consider `O=C(NCC(=O)N1CCN(c2ccccc2F)CC1)c1cccs1`, for which the inhibition is -14.2%.

`CCOC(=O)N1CCN(S(=O)(=O)c2ccc3c(c2)C(C)C(=O)N3)CC1` (centres undefined): the inhibition is -4%.

For the compound `COc1ccc(CN2CC[C@H]3C=CC[C@@H](C(=O)N4CCOCC4)[C@H]3C2=O)cc1OC`, the inhibition was -24.1%.

In the case of `CCCCOc1ccc(C(=O)NCC(=O)OCC(=O)c2c(N)n(C)c(=O)n(C)c2=O)cc1`, the inhibition is 14.9%.

For `O=C(CSc1nc(C2CC2)nc2ccccc12)Nc1ccc2c(c1)OCCO2`, the inhibition is 42.7%.

Consider `Cc1ccc([C@H]2C[C@H](O)[C@@H](n3cc(COC(=O)c4ccccc4)nn3)CN2CC2CCCCC2)cc1`, for which the inhibition is 58.5% (active).

Regarding `COc1ccc2cc(-c3[nH]ncc3CNCCn3nc(C)cc3C)ccc2c1`, the inhibition was -8.4%.

For `Cc1ccc2occ(/C=N/NC(=O)c3ccccc3C)c(=O)c2c1`, the inhibition is 71% (active).

On to `CC(C(=O)N1CCOCC1)N1c2cccc3cccc(c23)S1(=O)=O` (centres undefined), for which the inhibition was 4.3%.

In the case of `CCCNC(=O)c1c(Cl)cnn1-c1ccc(C)cc1`, the inhibition is 9.5%.

In the case of `CN(CC(=O)NNC(=O)CNC(=O)c1ccccc1Cl)S(=O)(=O)c1ccc(Cl)cc1`, the inhibition is 60.5% (active).

Turning to `Cc1nnc(NC(=O)CCC(=O)N2CCC(C)CC2)s1`, the inhibition is 8.8%.

Take `CC(=O)N(Cc1cc(=O)[nH]c2ccccc12)c1ccc(C)cc1C`: the inhibition was 10.4%.

For `O=c1c2cc(Br)ccc2nc(-c2cccc(Cl)c2)n1O`, the inhibition is -1.4%.

For `CC1(C)O[C@@H]2CC3C4C[C@H](F)C5=CC(=O)C=CC5(C)C4C(O)CC3(C)[C@]2(C(=O)CO)O1` (some centres undefined), the inhibition is 71.8% (active).

On to `O=Cc1ccc(OCc2cn3ccccc3n2)cc1`, for which the inhibition is -22.3%.

In the case of `O=C(O)C1CCCN1C1=NS(=O)(=O)c2ccccc21` (centres undefined), the inhibition is 9.4%.

As for `COCCCNC(=O)c1ccc(-c2c(C)noc2C)c2ccoc12`, the inhibition is -59%.

In the case of `COc1ccc(CCNc2ncnc3nc[nH]c23)cc1OC`, the inhibition was 14.3%.

For `Cc1ccc(Cn2c(C)c3cnn(CC(=O)NCCN4CCOCC4)c(=O)c3c2C)cc1`, the inhibition is -0.6%.

`COc1ccccc1/C=C/CN1CCC(CO)(Cc2ccccc2)CC1`: the inhibition was 20.7%.

As to `CCNC(=O)C1CCCN(C(=O)c2cc(F)ccc2C)CC1` (centres undefined), the inhibition was -17.2%.

For the compound `Nc1nnc(C2CCCC2)s1`, the inhibition was 0%.

On to `N#CC1(Nc2ccc(-c3ccc(Cl)cc3)cc2)CCCC1`, for which the inhibition was -34.4%.

Regarding `O=C(COC(=O)Cn1cnc2ccccc2c1=O)NCC12CC3CC(CC(C3)C1)C2`, the inhibition was -1.8%.

For the compound `Cc1ccc(NC(=S)Nc2ncccc2C)c(C)c1`, the inhibition was -2.7%.

Turning to `NC1=NOC(=O)C1C1CCCCC1` (centres undefined), the inhibition was 25.2%.

As to `Cc1cc(C)c(-c2csc(NC(=O)CCCc3nc4ccccc4c(=O)[nH]3)n2)c(C)c1`, the inhibition is -12.5%.

Take `COc1cc(OC)c(C(=O)NNC(=O)c2ccccc2-n2cccc2)cc1OC`: the inhibition was -9.9%.

On to `CCOC(=O)c1nnn2c3ccccc3c(=O)n(C)c12`, for which the inhibition is -25.2%.

Turning to `NC(=O)CSc1nnc(-c2cccc(S(=O)(=O)N3CCOCC3)c2)o1`, the inhibition was -5.1%.

Consider `Cc1ncc(CC(=O)n2cc(C(=O)c3cc(Cl)ccc3O)cn2)s1`, for which the inhibition was 60.8% (active).

For `COC(=O)[C@@H]1C[C@H]2CC[C@H](O)C[C@H]2N1Cc1ccc(N2CCN(C)CC2)cc1`, the inhibition was 0.1%.

On to `Cc1cc2c3ccccc3[nH]c(=O)n2n1`, for which the inhibition was -16.8%.

Turning to `CN(C)C(=O)c1cccc(-c2cnc3sc(NCc4ccc5c(c4)OCO5)nn23)c1`, the inhibition is 82.2% (active).

Take `COCCCN(C(=O)Cn1ncc2c(=O)oc3ccc(C)cc3c21)C(C)c1ccncc1` (centres undefined): the inhibition was 1.3%.

Take `COc1ccccc1NS(=O)(=O)c1ccc(C(=O)N2CCN(c3ccccc3O)CC2)cc1`: the inhibition was 6.4%.

As to `C=C(C)CNC(=O)c1ccc(OC2CCN(C(=O)COC)CC2)cc1`, the inhibition is 13.1%.

In the case of `C1=C(N2CCOCC2)/C(=C/c2nc3ccccc3[nH]2)CC1`, the inhibition was 0.9%.

In the case of `Cc1ccc(S(=O)(=O)N2C[C@H]3n4c(=O)ccc(=O)n4C[C@H](OC(=O)NC4CCCC4)[C@@]3(O)C2)cc1`, the inhibition was -0.9%.

For `S=c1[nH]nc(-c2ccco2)n1/N=C/c1ccc(Br)s1`, the inhibition was 5.5%.

Consider `O=C(NCCCN1CCN(c2ccccc2F)CC1)C1CCC(=O)N1C1CCCCC1` (centres undefined), for which the inhibition was -1.2%.

With `COc1ccc(Br)cc1CN1CCN(C(=O)c2cccc(OC)c2OC)CC1`, the inhibition was 18.7%.

For the compound `CCOC(=O)c1c(C)[nH]c2c1-c1ccccc1C(=O)C2=O`, the inhibition is 86.7% (active).

Consider `COC(=O)c1ccc(NC(=O)CSc2nncn2-c2cccnc2)cc1`, for which the inhibition is -0.4%.

As for `Cn1c(=O)c2c(n(Cc3ccccc3)c1=O)NC(=O)C2CC(=O)N1CCc2ccccc2C1` (centres undefined), the inhibition was 18%.

`Cc1ccc(S(=O)(=O)/N=C2\C=C(NS(=O)(=O)c3ccc(C)cc3)C(=O)c3ccccc32)cc1`: the inhibition is 68.9% (active).

As for `CCOC(=O)C1(CCOC)CCN(Cc2cc3ccccc3s2)CC1`, the inhibition is 11.7%.

On to `CC1CCN(C(=O)c2ccccc2NC(=O)Cc2ccccc2)CC1`, for which the inhibition is 16.1%.

For the compound `O=C(NNC(=O)c1ccc(-n2cncn2)c([N+](=O)[O-])c1)c1ccccc1`, the inhibition is 14.4%.

For the compound `Cc1ccc(-c2csc(NC(=O)C3=COCCO3)n2)cc1C`, the inhibition was -43.3%.

Regarding `COCCn1c(C)cc(C(=O)CN2c3cccc4cccc(c34)S2(=O)=O)c1C`, the inhibition is 18.2%.

With `C#Cc1cc(N2CCN(C(=O)c3ccoc3)CC2)n2nc(-c3cccc(Cl)c3)cc2n1`, the inhibition was 64.7% (active).

With `Cc1ccccc1C(=O)Nc1cccc(-c2nnc(SCC(=O)O)n2C)c1`, the inhibition was 0.8%.

`O=C1C=CC(=O)N1c1ccc(N2CCCCC2)cc1`: the inhibition is 67% (active).

In the case of `Cc1ccccc1C(CC(=O)c1cccs1)C(C#N)C#N` (centres undefined), the inhibition is 83.8% (active).

Take `CC(=O)c1cccc(-c2ccc(CN3C(CC(C)C)C(=O)N(Cc4cn(CC5CCCCC5)nn4)CCS3(=O)=O)cc2)c1` (centres undefined): the inhibition was 13.4%.

As to `COc1ccc2c(c1OC)C(=O)OC2Nc1nc(-c2ccccc2)cs1` (centres undefined), the inhibition is 88.8% (active).

Take `COc1cc(C(C(=O)NC2CCCC2)N(Cc2ccccc2)C(=O)c2snc(C(N)=O)c2N)ccc1O` (centres undefined): the inhibition was -3.3%.

`CN1c2ccc(C=O)c3c(C=O)ccc(c23)N(C)C1(C)C`: the inhibition is 88% (active).

Turning to `O=c1c(/C=N/O)coc2ccc(Cl)cc12`, the inhibition was 0.9%.

On to `CCOC(=O)CN1C(=O)C(O)(CC(=O)c2ccccn2)c2ccccc21` (centres undefined), for which the inhibition is 13%.

For `CC(=NNC(N)=O)C1CC2CCC1CC2` (centres undefined), the inhibition is 0.5%.

Consider `O=c1[nH]c(/C=C/c2cccc(Br)c2)nc2ccccc12`, for which the inhibition was 20.4%.

For the compound `CCOc1ccc(CCN2C(=S)N([C@@H](CC(C)C)CN3CCC[C@@H]3CN3C(=S)NC[C@@H]3Cc3ccc(O)cc3)C[C@@H]2Cc2ccc(O)cc2)cc1`, the inhibition is 40.9%.

Turning to `Cc1nnc(NC(=O)Nc2ccc(Cl)c(Cl)c2)s1`, the inhibition is 83.2% (active).

For `O=C(/C(=C/c1cccc(Cl)c1)c1nc2ccccc2[nH]1)c1ccccc1`, the inhibition was 82.3% (active).

For `COc1ccc(NC(=O)COC(=O)C2COc3ccccc3O2)cc1` (centres undefined), the inhibition was 4.2%.

On to `CCCCCCCCc1c(O)nc(-n2[nH]c(C)c(CCO)c2=O)[nH]c1=O`, for which the inhibition was 12.1%.

Turning to `Cc1noc(C)c1S(=O)(=O)Nc1cc(C(F)(F)F)ccc1N1CCOCC1`, the inhibition was 2.4%.

On to `Cc1ccc(/C=N/NC(=O)CSc2nc3ccccc3o2)cc1`, for which the inhibition is -2.1%.

Consider `COc1cccc(NC(=S)N(Cc2ccc(C)cc2)Cc2ccccn2)c1`, for which the inhibition was -2.3%.

For `Nc1ccc(S(=O)(=O)Nc2nccc(/C=C/c3ccc(Br)s3)n2)cc1`, the inhibition was 14.6%.

Consider `COc1cc(NC(=O)c2[nH]cnc2C(N)=O)cc(C(=O)Nc2cccc(C(F)(F)F)c2)c1`, for which the inhibition was 53.2% (active).

In the case of `C=CCNC(=O)c1ccc2c3n(nc2c1)-c1ccc(C)cc1CO3`, the inhibition was -75.6%.

`O=C(Nc1nnc(S(=O)(=O)N2CCOCC2)s1)c1cccc(Br)c1`: the inhibition was 13%.

For `CCOc1ccc(NC(=O)CSc2ncnc3c2sc2ccccc23)cc1`, the inhibition is 5.6%.

On to `Cc1ccnc(NS(=O)(=O)c2ccc(NC(=O)c3ccc(S(=O)(=O)N(C)C)cc3)cc2)n1`, for which the inhibition was 2.1%.

Take `CCOC(=O)c1sc2nc(C)nc(SCC(N)=O)c2c1C`: the inhibition is 11.9%.

Turning to `N#Cc1c(N)nc2c3c(sc(=N)c2c1N)NC(=O)CC3c1ccccc1Cl` (centres undefined), the inhibition is -8.3%.

On to `Cc1ccc(NC(=O)c2ccc(CSc3ncnc4nc[nH]c34)cc2)c(C)c1`, for which the inhibition was -2.8%.
